# Screening results: PubChem, several laboratories
# A selection: hits, their analogues and other compounds. The true share with any hit is near 1.5%.
# CCHF vOTU inh-1: blocks the CCHF virus ovarian tumor domain protease. 370,000 compounds, 0.55% hits. CCHFV vOTU protease, Pep-AMC fluorescence. inhibition, % at 11.5 µM
# TcdB inh: blocks C. difficile toxin B glycohydrolase activity | 350,000 compounds, 0.24% hits | P18177 | inhibition, % at 9.99 µM | AID 652162 | TcdB glycohydrolase enzymatic assay, plate reader; in the data active = inhibition above about 10%
# PriA SSB inh: blocks PriA binding to SSB C-terminal tail | AlphaScreen SSBct-PriA binding, biotinylated peptide | inhibition, % at 33 µM | 430,000 compounds, 0.6% hits | AID 1272365; in the data active = inhibition mostly above about 37%, no sharp cut-off; inactive = mostly below about 20%
# DUSP3 inh: inhibitors of human VHR1 phosphatase (DUSP3). 290,000 compounds, 0.52% hits. inhibition, % at 13.3 µM. AID 1654. recombinant VHR phosphatase, pNPP absorbance; in the data active = inhibition above about 50%
# Vc quorum ag: induces V. cholerae light production without autoinducers; V. cholerae BH1578 lux reporter, luminescence, 6 h; activation, % at 18.7 µM; 350,000 compounds, 0.16% hits; AID 588436; in the data active = activation mostly above about 9.7%, no sharp cut-off
# PrPC TRFRET: reduces human prion protein on the cell surface; P04156; cell surface PrPC, TR-FRET read-out; 370,000 compounds, 0.43% hits; inhibition, % at 13.8 µM; in the data active = inhibition above about 24%
# CCHF vOTU inh-2: CCHFV vOTU protease inhibition, confirmation. AID 686976. shares compounds with CCHF vOTU inh-1. 1,900 compounds, 17% hits. Recombinant CCHFV vOTU, Pep-AMC fluorescence. inhibition, % at 11.5 µM
# Hits are given with their value; - = inactive; . = no result shown; ! = not active in a repeat. Cut-off read from the data, not from the text of the source, unless noted: active = inhibition above about 30%; inactive = the rest.
SMILES,CCHF vOTU inh-1,TcdB inh,PriA SSB inh,DUSP3 inh,Vc quorum ag,PrPC TRFRET,CCHF vOTU inh-2
COCCN(Cc1ccsc1)S(=O)(=O)c1cc(C)c(C)cc1OC,.,.,-,.,.,.,.
CCc1ccc([C@H]2[C@@H]3C(=O)C[C@@H]4C(=O)N(C)C(=O)[C@@H]4[C@@H]3CN2S(=O)(=O)c2ccc(C)cc2)cc1,30,-,.,.,.,-,-
Cc1ccc(NC2=CC(=O)C(=O)c3ccccc32)cc1,93.3,.,-,-,-,-,70.5
O=C(Cn1cnc2ccccc21)N1CCC[C@H](Cc2nc(C3CC3)no2)C1,.,.,-,.,.,.,.
Nn1cnnc1N/N=C/c1ccc(Cl)cc1Cl,102.3,-,.,-,-,-,-
NC(=O)C1CCN(C(=O)CCCSc2ccc(NC(=O)c3ccc(F)cc3)nn2)CC1,.,.,-,.,.,.,.
Cc1cccc2c1[nH]c1nc(N/N=C\c3ccco3)nnc12,37,.,.,-,.,-,-
COc1ccc(C=NNc2nnc(C)n2N)cc1OC,.,.,-,.,.,.,.
CC(=O)C(C(C)=O)C1(O)C(=O)c2ccccc2C1=O,101,-,-,-,-,-,-
Cc1ccc(NC(=O)c2sccc2SCc2cccc(C(F)(F)F)c2)cc1,40.2,.,-,-,-,-,-
CCn1c(COc2ccc3ccccc3c2C)nnc1SCC(=O)Nc1cccc(C(=O)O)c1,32.9,-,-,-,-,-,-
O=C(O)CC/C(=C\c1ccccc1[N+](=O)[O-])c1nc2ccccc2s1,-,-,-,-,-,-,.
C=CCN1C=CC(=C/C=C(/C#N)C(=O)OCC)C=C1,38,.,-,-,-,-,30
CCN(CC)CCC(=O)N1c2ccccc2CCc2ccc(NC(=O)OC)cc21,-,-,-,-,-,-,.
O=C(NC1CCCCC1)C(c1ccccc1F)n1c(=O)c(-c2ccco2)nc2ccccc21 (centres undefined),-,-,.,.,.,-,.
O=C(Nc1ccccc1-c1ccc(=O)[nH]n1)c1ccsc1,.,.,-,.,.,.,.
NCc1nncn1-c1ccc(F)cc1,.,.,-,.,.,.,.
Cc1ccccc1S(=O)(=O)N1[C@@H](c2ccc(Br)cc2)C(C(=O)O)=CC[C@H]1c1ccc(Cl)cc1,44.8,-,-,.,-,-,-
NS(=O)(=O)c1ccc(NC2=CC(=O)C(=O)c3ccccc32)cc1,100.0,-,-,-,-,-,101.7
CC(C)CC(COCc1ccc(F)cc1)N1CCN(C(=O)c2cccc(C(F)(F)F)c2)CCC1=O (centres undefined),-,-,-,-,-,-,.
O=C1C(=O)N(CCCn2ccnc2)C(c2ccc(Br)cc2)/C1=C(\O)c1ccc2c(c1)OCCO2 (centres undefined),-,-,.,-,-,-,.
CCCCCCCCN1C(=O)[C@@H](CC(=O)NCCCOCCCC)C[C@@]2(C(=O)OC)C1=C[C@H](COCc1ccccc1)O[C@@H]2C,30,.,.,.,.,-,-
Cn1c(=O)[nH]c(=O)c2c1nc(Nc1ccc(Oc3ccccc3)cc1)n2CC(=O)O,.,.,-,.,.,.,.
Cc1ccc(S(=O)(=O)CCC(=O)NCCN2C(=O)S/C(=C\c3ccccc3)C2=O)cc1,40,.,-,-,-,-,-
CC(C)CS(=O)(=O)C1CCN(C(=O)c2ccc3[nH]ccc3c2)CC1,.,.,-,.,.,.,.
O=C(Cn1nc(-c2cccs2)ccc1=O)Nc1ccc(F)c([N+](=O)[O-])c1,.,.,-,.,.,.,.
Nc1cc2cccnc2cc1Cl,39,-,-,.,-,-,-
O=C(Nc1ccccc1O)c1coc(NC(=O)C2CCC2)n1,.,.,-,.,.,.,.
Cc1ccc(S(=O)(=O)N2[C@@H](c3ccc(C(C)(C)C)cc3)C(C(=O)O)=CC[C@H]2c2ccc3c(c2)OCO3)cc1,29.5,-,-,.,-,-,-
CC(C)(C)C(=O)[C@@H]1[C@@H]2C(=O)N(c3ccc4c(c3)OCCO4)C(=O)[C@@H]2C2c3ccccc3C=CN21 (some centres undefined),54,.,-,-,-,-,-
